Here are results for 52 compounds from ChEMBL document CHEMBL3988442, “University of Dundee, Small-Polar-MMV Screening Library” (2021).

Out of some 48,000 compounds screened, about 13,000 (27%) showed an effect of 50% or more. This is one part of the list.

The subject of this assay is Wolbachia pipientis. Briefly: Anti-Wolbachia Cell-Based Screen. More on the design: scale not given: in the data most compounds retested in dose-response had high values. The following applies: 5 µM. Type of assay: functional.
For the compound `Cc1csc(NC(=O)C2(C)CCCO2)n1` (configuration not stated), the “Percent Effect” value turned out to be -5.614%.

As to `c1ccc2cc(OCCN3CCOC(Cn4cncn4)C3)ccc2c1` (configuration not stated), the “Percent Effect” value was 0.3629%.

As for `Cc1nn(C)c(C)c1CC(=O)NCc1ccnc(OC2CCCC2)c1`, the “Percent Effect” value is on record as -17.69%.

Regarding `O=C(c1ncc[nH]1)N1CCC(n2cc(-c3ccccn3)nn2)CC1`, the “Percent Effect” value was -4.702%.

`CC(C(=O)N1CCN(CCOc2ccccc2)CC1)n1cc(Cl)cn1` (configuration not stated): the “Percent Effect” value came to 9.787%.

`Cc1c(C2CC2)n[nH]c1NC(=O)C1CCCN(C(=O)NCC(C)C)C1` (configuration not stated): the “Percent Effect” value was 117.7%.

On to `O=C(O)c1cncc(Cc2ccccc2F)c1`, for which the “Percent Effect” value came to 172.6%.

For `COc1cc(OC)cc(N2CCC(NC(=O)c3ccc[nH]3)CC2)c1`, the “Percent Effect” value is on record as -4.011%.

With `Cc1cc(C)n(CCCN(C)C(=O)[C@H]2CCCO2)n1`, the “Percent Effect” value came out at -6.91%.

In the case of `CCN1CCN2CCCN(S(=O)(=O)c3ccc(C)cc3C)C2C1=O` (configuration not stated), the “Percent Effect” value turned out to be 0.9872%.

For the compound `O=C(COCC(F)(F)F)NC1CCCc2cc(OC(F)F)ccc21` (configuration not stated), the “Percent Effect” value was -1.083%.

`CCN1CCCN(c2ccc(-n3ccc(C)n3)nn2)CC1`: the “Percent Effect” value is on record as -3.628%.

With `COc1nc2c(cc1C(=O)NCCc1nc3c(s1)CCC3)CCC2`, the “Percent Effect” value turned out to be -9.23%.

For the compound `Cc1nc(C)n(CC2CCCN(Cc3nc(C4CC4)no3)C2)n1` (configuration not stated), the “Percent Effect” value is given as 2.839%.

Regarding `CC(=O)N(C)C(c1cccc(F)c1)c1ccccn1` (configuration not stated), the “Percent Effect” value was determined as 87.32%.

With `Cc1ccc(CNC(=O)N2CCN(C(C)c3cccnc3)CC2)cn1` (configuration not stated), the “Percent Effect” value is listed as -10.7%.

For `Cc1cc(C(=O)N2CCN(c3nc4ccccc4s3)CC2)no1`, the “Percent Effect” value is on record as 133.9%.

`NS(=O)(=O)c1ccc(NCc2ccccc2)cc1C(F)(F)F`: the “Percent Effect” value is 11.93%.

`COCCN1CCC(C)(c2cc(O)[nH]n2)CC1`: the “Percent Effect” value is 107.8%.

Regarding `CN(C)c1ccc(C(=O)Nc2cnn(Cc3ccccn3)c2)cc1`, the “Percent Effect” value is recorded as -12.03%.

For `CNS(=O)(=O)Cc1ccc(CNC(=O)c2cccc(C)n2)cc1`, the “Percent Effect” value was 2.12%.

For `CCc1nccn1C1CCCN(C(=O)c2ccc3nnc(C)n3c2)C1` (configuration not stated), the “Percent Effect” value is recorded as 92.62%.

For `Cc1n[nH]c(C)c1NC(=O)CN1CCc2c(nc(C3CC3)n2C)C1`, the “Percent Effect” value is recorded as 10.04%.

In the case of `CCn1ccnc1C1CCN(Cc2cccc(C)n2)CC1`, the “Percent Effect” value is reported as -3.832%.

For the compound `O=C(c1ccoc1)N1CC[C@H]2[C@H]1CCN2S(=O)(=O)C1CC1`, the “Percent Effect” value is -16.54%.

`Cc1nc(C2CCCN(C(=O)c3ccc(N4CCCC4)nc3)C2)no1` (configuration not stated): the “Percent Effect” value is on record as -0.5946%.

In the case of `O=C(NC[C@H]1OC[C@@H](NC2CCCC2)[C@@H]1O)C1CCCC1`, the “Percent Effect” value is on record as 10.82%.

Regarding `CCC1=N[C@@]2(CC[C@@H]3CN(Cc4ccccc4C)C[C@@H]32)C(=O)N1.O=C(O)C(F)(F)F`, the “Percent Effect” value was -9.167%.

As to `Cc1cc2n(n1)CC(CNC1CCN(c3ccc(F)cc3)CC1)CN2` (configuration not stated), the “Percent Effect” value was 8.147%.

`O=C(C1CC=CC1)N1CCc2ncnc(-c3ccncc3)c2CC1`: the “Percent Effect” value amounted to 8.097%.

As to `Cc1ccccc1[C@@H]1CN(Cc2c(C)noc2C)C[C@H]1C(=O)O`, the “Percent Effect” value is -12.73%.

As to `CNC(=O)[C@H]1C[C@@H]2CN(C(=O)NC(C)C)C[C@H]1O2`, the “Percent Effect” value is -20.87%.

For `Cc1ncsc1CNC(=O)N1CCN(Cc2ccccc2)C[C@H]1C`, the “Percent Effect” value amounted to 1.865%.

Consider `CN(C)c1ncccc1CNC(=O)NCc1ccc(Cl)s1`, for which the “Percent Effect” value amounted to 103.5%.

Consider `Cc1ccn(CC(=O)N2CC[C@@H](c3ccc4ccccc4c3)[C@H](O)C2)n1`, for which the “Percent Effect” value was 0.6829%.

For the compound `Cc1ccccc1CN(C)C(=O)CN1CCCCC1Cn1cncn1` (configuration not stated), the “Percent Effect” value is on record as 13%.

Consider `N#Cc1cccc(OCC(=O)N(Cc2ccsc2)C2CC2)c1`, for which the “Percent Effect” value is -11.35%.

For the compound `CO[C@@H]1CCN(Cc2c(C)noc2C)[C@@H]2CN(Cc3cccnc3)C[C@@H]21.O=C(O)C(F)(F)F.O=C(O)C(F)(F)F.O=C(O)C(F)(F)F`, the “Percent Effect” value turned out to be 82.84%.

With `CC(NC(=O)NC1CCN(Cc2ccccn2)CC1)c1nncn1C` (configuration not stated), the “Percent Effect” value was 0.2394%.

As to `Cc1cnc(C(=O)N(C)Cc2nc(-c3ccccn3)no2)cn1`, the “Percent Effect” value is reported as -1.871%.

For the compound `CN1CCN(C[C@H]2CC[C@@H](Cc3ccc4c(c3)OCO4)O2)CC1`, the “Percent Effect” value is reported as 5.044%.

As for `CC(Cn1cncn1)NCCN1CCc2ccccc2C1` (configuration not stated), the “Percent Effect” value is recorded as 12.32%.

`COc1cccc(CN2CCN(c3ccc4nncn4n3)C(C)C2)c1` (configuration not stated): the “Percent Effect” value is given as -8.631%.

Take `CS(=O)(=O)NC1CCN(C(=O)c2ccc3ccccc3c2)C1` (configuration not stated): the “Percent Effect” value is -0.4422%.

With `Cc1oc(C(=O)O)cc1S(=O)(=O)Nc1cc(Br)ccc1F`, the “Percent Effect” value was 94.97%.

For `O=C(c1c[nH]c(=O)[nH]c1=O)N1CCCC(c2cnccn2)C1` (configuration not stated), the “Percent Effect” value turned out to be 111.3%.

As to `CC(C)CN1CC(C(=O)NCCc2c[nH]cn2)CC1=O` (configuration not stated), the “Percent Effect” value was 10.41%.

In the case of `CO[C@H]1CCN(S(=O)(=O)c2cn(C)cn2)[C@H]1Cc1cccnc1.O=C(O)C(F)(F)F.O=C(O)C(F)(F)F`, the “Percent Effect” value is -4.938%.

As for `CC(Cn1cccn1)NC(=O)NCCCN1CCc2ccccc21` (configuration not stated), the “Percent Effect” value is given as -6.742%.

In the case of `COc1ccc(NC(=O)C2CC2)cc1OCc1cccnc1`, the “Percent Effect” value is -2.646%.

Turning to `CC(C)c1noc([C@@H]2C[C@H](NS(=O)(=O)Cc3ccccc3)CN2C)n1`, the “Percent Effect” value worked out at -6.361%.

For `CCN(CC)CCn1ccnc1-c1cccc(C#N)c1`, the “Percent Effect” value was 11.68%.
